This is an account of results in PubChem BioAssay.

Activity calls are given as the source filed them. Unless noted, how the calls were made is not given here.

Assay [1] relates to Wnt5a (protein binding on small-molecule microarray). The assay is described as follows: small molecules binding Wnt5a protein – biophysical, small-molecule microarray, 635/667 nm fluorescence, primary screen (AID 1142).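 Further: fluorescence read at 667 nm with signal to noise per printed feature.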 The following applies: 635 nm fluorescence, higher = more signal.
Assay [2] is described as follows: ATP-based viability of Huh7 replicon cells – cell-based, CellTiter-Glo luminescence, basal, 48 h, cytotoxicity control for HCV replication inhibitor project, primary screen (AID 1143).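 Further: Huh7 hepatoma cells carrying a hepatitis C replication reporter with no stimulus; test concentration not given here.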 The following applies: higher = more signal, called active from +8 up or from −8 down. For orientation: A replicon is a self-replicating genome or part of one, used to study replication in cells.

Assay [3] is described as follows: Pseudomonas biofilm growth suppression – PAO1 strain, BacTiter-Glo luminescence, LB-PBS, primary screen (AID 1144). The following applies: P. aeruginosa PAO1 biofilm, 12 h, higher = more signal.
Assay [4] in a line: basal CRE-LacZ reporter activity in PC12 – cell-based, unstimulated, primary screen (AID 1145). The following applies: no forskolin, luminescence, 4.5 h, higher = more signal, called active from +8 up or from −8 down.
Assay [5] is described as follows: forskolin-driven CRE-LacZ activity in PC12 – cell-based, CRE-LacZ reporter, forskolin-stimulated, primary screen (AID 1146).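 Further: PC12 cells with 6xCRE LacZ reporter stimulated by forskolin 10 µM; beta-galactosidase reporter signal reflecting CREB driven transcription.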 The following applies: luminescence, 4.5 h, higher = more signal, called active from +8 up or from −8 down.
Assay [6] has as its target Streptavidin (Streptomyces avidinii) (UniProt P22629). As to the kind of experiment: compounds binding control protein streptavidin – biophysical, small-molecule microarray, 635/667 nm fluorescence, artefact control for SMM compound annotation, primary screen (AID 1147).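 Further: signal reflects streptavidin binding to arrayed compounds as a control protein.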 The following applies: higher = more signal.
A short description of assay [7]: probe aInhba binding on compound microarray – biochemical, small-molecule microarray, 635/667 nm fluorescence, primary screen (AID 1148).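 Further: score merges 667nm spot fluorescence with signal-to-noise for antibody binding to printed compounds.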 The following applies: higher = more signal.
In assay [8] the target is Torsin-1A (Homo sapiens) (UniProt O14656). The assay is described as follows: TOR1A wild-type binding on microarray – cell lysate, small-molecule microarray, lysate, 635/667 nm, primary screen (AID 1149). The following applies: COS7 hTOR1A-WT lysate, 635 nm fluorescence, higher = more signal.
Torsin-1A (Homo sapiens), sequence (O14656 whole entry, looked up): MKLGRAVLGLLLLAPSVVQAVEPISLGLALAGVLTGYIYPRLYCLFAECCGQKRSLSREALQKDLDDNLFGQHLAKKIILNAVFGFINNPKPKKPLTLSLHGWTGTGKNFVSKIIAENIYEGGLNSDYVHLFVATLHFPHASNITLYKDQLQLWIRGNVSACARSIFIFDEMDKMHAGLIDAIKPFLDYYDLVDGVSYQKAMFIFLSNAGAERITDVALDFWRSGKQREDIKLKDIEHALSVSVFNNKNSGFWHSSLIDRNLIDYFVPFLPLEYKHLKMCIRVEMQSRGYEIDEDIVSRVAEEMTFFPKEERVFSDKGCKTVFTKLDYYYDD
The target is the same in assay [9]. As to the kind of experiment: torsin A mutant lysate binding on microarrays – cell lysate, small-molecule microarray, COS7 lysate, 635/667 nm fluorescence, primary screen (AID 1150).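 Further: score pools 667 nm emission and signal to noise measuring lysate protein binding.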 The following applies: COS7 hTOR1A mutant lysate, 635 nm fluorescence, higher = more signal.
Assay [10] relates to Sonic hedgehog protein (Shh). The assay is described as follows: Sonic hedgehog microarray binding compounds – biochemical, small-molecule microarray, 635/667 nm fluorescence, primary screen (AID 1151).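 Further: Shh protein binding to compounds spotted on small-molecule microarray slides; score combines spot fluorescence intensity with signal-to-noise across triplicate slides.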 The following applies: 635 nm fluorescence, higher = more signal.
A short description of assay [11]: optical density shifts of acrAB sulA E. coli – strain DRC41, OD650, 48 h, E. coli filamentation inducer project, primary screen (AID 1152).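 Further: E. coli MC1000 strain DRC41 lacking acrAB efflux pump and sulA.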 The following applies: higher = more signal, called active from +8 up or from −8 down.
Assay [12] can be described thus: probe aLefty1 binding on compound microarray – biochemical, small-molecule microarray, 635/667 nm fluorescence, primary screen (AID 1153).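 Further: score merges spot fluorescence with signal-to-noise ratio from the scanned slide images.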 The following applies: higher = more signal.
A short description of assay [13]: plasmodial surface anion channel blockers, osmotic lysis – cell-based, P. falciparum Indochina, OD700, 1 h, primary screen (AID 1154). The following applies: P. falciparum Indochina infected RBC osmotic lysis, higher = more signal, called active from +8 up or from −8 down.
A short description of assay [14]: plasmodial surface anion channel blockers, osmotic lysis – cell-based, P. falciparum Indochina, OD700, 2 h, primary screen (AID 1155).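 Further: lysis reports solute entry through the parasite surface anion channel PSAC.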 The following applies: P. falciparum Indochina infected erythrocytes, higher = more signal, called active from +8 up or from −8 down.
A short description of assay [15]: changes in parasitized red cell lysis, either direction – P. falciparum Indochina, OD700, 3 h, PSAC antagonist project, primary screen (AID 1156). The following applies: P. falciparum-infected erythrocytes, osmotic lysis, higher = more signal, called active from +8 up or from −8 down.
Assay [16] in a line: plasmodial surface anion channel blockers, osmotic lysis – cell-based, P. falciparum Indochina, OD700, 18 h, primary screen (AID 1157). The following applies: P. falciparum Indochina infected erythrocytes, osmotic lysis OD700, 18 h; higher = more signal, called active from +8 up or from −8 down.
The nature of assay [17]: S6 kinase pathway phospho-S6 level changes – cell-based, A549, cytoblot, luminescence, serum-stimulated, primary screen (AID 1158).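 Further: serum-stimulated A549 lung adenocarcinoma cells; signal is phosphorylated S6 detected by cytoblot immunostaining with HRP secondary.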 The following applies: 5 h, higher = more signal.
The target in assay [18] is NADPH oxidase 2 (Homo sapiens) (UniProt P04839). The assay is described as follows: compounds shifting NOX2 Amplex Red fluorescence – cell-based, HEK293-NOX2, PMA-stimulated, NOX inhibitor project, primary screen (AID 1159). Further: test concentration not given here. The following applies: 45 min, higher = more signal, called active from +8 up or from −8 down.
NADPH oxidase 2 (Homo sapiens), sequence (P04839 whole entry, looked up): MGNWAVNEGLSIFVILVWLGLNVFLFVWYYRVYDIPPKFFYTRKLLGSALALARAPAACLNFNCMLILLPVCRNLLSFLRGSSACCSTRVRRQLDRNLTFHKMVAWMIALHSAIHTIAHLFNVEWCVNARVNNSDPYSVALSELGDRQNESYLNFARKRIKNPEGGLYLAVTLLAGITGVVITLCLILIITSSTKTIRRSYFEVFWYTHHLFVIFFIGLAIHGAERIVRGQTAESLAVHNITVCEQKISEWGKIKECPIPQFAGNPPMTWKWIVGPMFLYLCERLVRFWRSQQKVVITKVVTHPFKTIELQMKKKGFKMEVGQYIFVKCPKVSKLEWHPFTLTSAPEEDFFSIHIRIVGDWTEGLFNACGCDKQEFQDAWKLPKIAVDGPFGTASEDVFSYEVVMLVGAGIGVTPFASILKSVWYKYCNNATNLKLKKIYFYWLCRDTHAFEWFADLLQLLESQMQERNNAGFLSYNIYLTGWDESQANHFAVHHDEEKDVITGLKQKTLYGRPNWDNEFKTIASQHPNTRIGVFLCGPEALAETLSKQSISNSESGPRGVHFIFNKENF
The target of assay [19] is NADPH oxidase 4 (Homo sapiens) (UniProt Q9NPH5). As to the kind of experiment: compounds shifting NOX4 Amplex Red fluorescence – cell-based, HEK293-NOX4, tetracycline-induced, NOX inhibitor project, primary screen (AID 1160). The following applies: HEK293-NOX4, Amplex Red H2O2 fluorescence, 45 min; higher = more signal, called active from +8 up or from −8 down.
NADPH oxidase 4 (Homo sapiens), sequence (Q9NPH5 whole entry, looked up): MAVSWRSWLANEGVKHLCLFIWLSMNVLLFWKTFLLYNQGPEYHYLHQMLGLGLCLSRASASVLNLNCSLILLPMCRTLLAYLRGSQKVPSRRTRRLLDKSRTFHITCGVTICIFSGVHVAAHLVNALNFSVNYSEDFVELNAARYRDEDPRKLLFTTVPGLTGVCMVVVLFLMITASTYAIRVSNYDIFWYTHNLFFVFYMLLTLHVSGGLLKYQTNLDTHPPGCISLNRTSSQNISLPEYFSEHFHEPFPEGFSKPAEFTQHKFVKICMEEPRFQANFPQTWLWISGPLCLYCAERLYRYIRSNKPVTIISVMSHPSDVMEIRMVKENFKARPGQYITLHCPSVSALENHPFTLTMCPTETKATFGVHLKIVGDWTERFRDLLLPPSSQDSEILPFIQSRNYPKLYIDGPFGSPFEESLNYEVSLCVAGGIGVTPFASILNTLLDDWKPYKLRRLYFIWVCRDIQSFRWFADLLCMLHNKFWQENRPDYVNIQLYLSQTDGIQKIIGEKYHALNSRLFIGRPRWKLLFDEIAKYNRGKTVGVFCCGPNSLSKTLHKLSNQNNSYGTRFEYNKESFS
Assay [20] concerns the target NADPH oxidase 5 (Homo sapiens) (UniProt Q96PH1). As to the kind of experiment: compounds shifting NOX5 Amplex Red fluorescence – cell-based, HEK293-NOX5, NOX inhibitor project, primary screen (AID 1161). The following applies: HEK293-NOX5, ionomycin, 45 min, higher = more signal.

NADPH oxidase 5 (Homo sapiens), sequence (Q96PH1 whole entry, looked up): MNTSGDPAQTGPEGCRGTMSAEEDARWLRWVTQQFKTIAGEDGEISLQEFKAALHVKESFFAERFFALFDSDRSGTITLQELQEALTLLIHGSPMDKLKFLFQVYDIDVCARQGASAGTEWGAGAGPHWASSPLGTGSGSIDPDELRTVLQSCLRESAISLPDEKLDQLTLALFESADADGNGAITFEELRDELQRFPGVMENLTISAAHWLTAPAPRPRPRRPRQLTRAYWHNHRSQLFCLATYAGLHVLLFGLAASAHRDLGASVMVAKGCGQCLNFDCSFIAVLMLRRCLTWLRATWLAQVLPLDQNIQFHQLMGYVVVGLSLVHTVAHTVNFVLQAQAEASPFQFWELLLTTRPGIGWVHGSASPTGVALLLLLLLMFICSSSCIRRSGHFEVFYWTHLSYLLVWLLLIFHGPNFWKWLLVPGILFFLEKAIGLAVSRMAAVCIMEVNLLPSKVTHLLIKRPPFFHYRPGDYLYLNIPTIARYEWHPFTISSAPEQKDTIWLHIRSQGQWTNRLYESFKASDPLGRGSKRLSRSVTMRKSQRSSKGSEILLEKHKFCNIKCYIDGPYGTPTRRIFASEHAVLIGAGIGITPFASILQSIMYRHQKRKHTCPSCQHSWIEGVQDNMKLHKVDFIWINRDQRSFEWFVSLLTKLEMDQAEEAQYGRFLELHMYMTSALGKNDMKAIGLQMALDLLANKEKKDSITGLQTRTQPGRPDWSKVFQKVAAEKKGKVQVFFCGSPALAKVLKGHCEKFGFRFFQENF
Streptavidin (Streptomyces avidinii), sequence (P22629 whole entry, looked up): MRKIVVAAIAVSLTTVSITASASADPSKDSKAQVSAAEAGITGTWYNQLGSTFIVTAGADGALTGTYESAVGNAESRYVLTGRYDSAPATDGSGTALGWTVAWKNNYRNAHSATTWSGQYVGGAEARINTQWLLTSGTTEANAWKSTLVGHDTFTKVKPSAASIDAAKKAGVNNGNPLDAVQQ

`COC(=O)C1=CC(CCCO)=CC(C2CC2)N(Cc2cccc(OC(F)(F)F)c2)C=C1C(=O)OC` (stereo not given): the composite z-score in assay [1] is 0.172; in assay [6] it was 0.307; in assay [7], 0.0711; in [8], -0.38; in [9] it was 0.497; in assay [10] it was -0.153. Further, the composite z-score in assay [12] is 0.193. The z-score in assay [2] was -1.15 (inactive); in assay [3], -0.393 (inactive); in assay [4] it was -0.0243 (inactive); in [5], 0.969 (inactive); in assay [11] it was -1.16 (inactive); in assay [13] it was 3.22 (inactive). Further, the z-score in [14] is 0.455 (inactive); in assay [15] it was -0.623 (inactive); in assay [16], 0.526 (inactive); in assay [17], 0.204; in [18], -0.179 (inactive); in [19] it was -0.34 (inactive). Also, in assay [20], the z-score stood at 0.973.

Turning to `C=CCC(OC(C)=O)[C@@H]1[C@@H](N(Cc2ccc(-c3cccc(C(F)(F)F)c3)o2)C(=O)Cc2ccc(F)cc2)c2cc(OCCCO)ccc2N1C(=O)c1ccc2ccccc2c1` (stereo not given in full), the composite z-score in [1] was -0.314; in assay [6], -0.488; in assay [7], -0.2; in assay [8], -0.954; in [9], -0.244; in assay [10], 0.718. The composite z-score in assay [12] stood at 0.0732. In addition, the z-score in [2] was -0.376 (inactive); in assay [3] it was -0.25 (inactive); in [4], 0.279 (inactive); in assay [5], 0.914 (inactive); in assay [11], -0.353 (inactive); in assay [13] it was 0.05 (inactive). The z-score in assay [14] is -0.213 (inactive); in assay [15], 0.337 (inactive); in [16] it was 0.161 (inactive); in assay [17] it was 0.531; in assay [18], -2.05 (inactive); in [19], 0.631 (inactive). In assay [20], the z-score is 0.0399.

Turning to `CN(C)C(=O)[C@]1(Cc2ccccc2CN=[N+]=[N-])N=C(c2ccc(OCCCO)cc2)O[C@@H]1c1ccccc1N=[N+]=[N-]`, the composite z-score in assay [1] is 0.397; in assay [6], 1.34; in [7], 0.177; in assay [8] it was 0.0095; in assay [9], 0.25; in assay [10], -0.946. For the same molecule, the composite z-score in assay [12] is 0.413. Further, the z-score in assay [2] is -3.07 (inactive); in assay [3] it was -0.406 (inactive); in assay [4], -0.79 (inactive); in assay [5] it was -0.969 (inactive); in assay [11], -0.174 (inactive); in assay [13], 33.2 (active). Moreover, the z-score in assay [14] was 30 (active); in assay [15] it was 2.99 (inactive); in [16] it was 9.81 (active); in assay [17] it was -0.0847; in [18], -1.25 (inactive); in assay [19], 0.807 (inactive). Besides, the z-score in [20] was -0.474.

Consider `O=C1C2C=CC(C(O)c3cccs3)N(Nc3ccccc3)C2C(=O)N1c1ccccc1` (stereo not given), for which the composite z-score in assay [1] was 0.114; in assay [6], 0.195; in [7], -0.0604; in assay [8], -0.372; in [9], -0.629; in assay [10], 0.0003. In assay [12], this molecule gave a composite z-score of 0.328. The z-score in assay [2] was -2.55 (inactive); in [3] it was -0.991 (inactive); in assay [4], -0.136 (inactive); in assay [5], 0.592 (inactive); in [11] it was -0.597 (inactive); in assay [13], 2.55 (inactive). Further, the z-score is 0.52 (inactive) in assay [14]; 0.916 (inactive) in assay [15]; -0.423 (inactive) in assay [16]; 2.34 in assay [17]; -2.63 (inactive) in assay [18]; -3.57 (inactive) in assay [19]. For the same molecule, in assay [20], the z-score is -3.35.
